Source: PubChem BioAssay AID1053173 (Broad Institute, 2014)
About 390 (26%) of roughly 1,500 compounds were called active. No rule for the calls is given here. Only a sample is shown. Results with a measured potency or affinity are listed apart.

Molecular target: Histone-lysine N-methyltransferase NSD2 (Homo sapiens) (UniProt O96028)
Assay: blockers of NSD2 H4 peptide methylation – biochemical, AlphaScreen, cherry-picked samples, dose response (AID 1053173)
Details: 120 min; series mostly up to 10 µM

Histone-lysine N-methyltransferase NSD2 (Homo sapiens), sequence (O96028 whole entry, looked up): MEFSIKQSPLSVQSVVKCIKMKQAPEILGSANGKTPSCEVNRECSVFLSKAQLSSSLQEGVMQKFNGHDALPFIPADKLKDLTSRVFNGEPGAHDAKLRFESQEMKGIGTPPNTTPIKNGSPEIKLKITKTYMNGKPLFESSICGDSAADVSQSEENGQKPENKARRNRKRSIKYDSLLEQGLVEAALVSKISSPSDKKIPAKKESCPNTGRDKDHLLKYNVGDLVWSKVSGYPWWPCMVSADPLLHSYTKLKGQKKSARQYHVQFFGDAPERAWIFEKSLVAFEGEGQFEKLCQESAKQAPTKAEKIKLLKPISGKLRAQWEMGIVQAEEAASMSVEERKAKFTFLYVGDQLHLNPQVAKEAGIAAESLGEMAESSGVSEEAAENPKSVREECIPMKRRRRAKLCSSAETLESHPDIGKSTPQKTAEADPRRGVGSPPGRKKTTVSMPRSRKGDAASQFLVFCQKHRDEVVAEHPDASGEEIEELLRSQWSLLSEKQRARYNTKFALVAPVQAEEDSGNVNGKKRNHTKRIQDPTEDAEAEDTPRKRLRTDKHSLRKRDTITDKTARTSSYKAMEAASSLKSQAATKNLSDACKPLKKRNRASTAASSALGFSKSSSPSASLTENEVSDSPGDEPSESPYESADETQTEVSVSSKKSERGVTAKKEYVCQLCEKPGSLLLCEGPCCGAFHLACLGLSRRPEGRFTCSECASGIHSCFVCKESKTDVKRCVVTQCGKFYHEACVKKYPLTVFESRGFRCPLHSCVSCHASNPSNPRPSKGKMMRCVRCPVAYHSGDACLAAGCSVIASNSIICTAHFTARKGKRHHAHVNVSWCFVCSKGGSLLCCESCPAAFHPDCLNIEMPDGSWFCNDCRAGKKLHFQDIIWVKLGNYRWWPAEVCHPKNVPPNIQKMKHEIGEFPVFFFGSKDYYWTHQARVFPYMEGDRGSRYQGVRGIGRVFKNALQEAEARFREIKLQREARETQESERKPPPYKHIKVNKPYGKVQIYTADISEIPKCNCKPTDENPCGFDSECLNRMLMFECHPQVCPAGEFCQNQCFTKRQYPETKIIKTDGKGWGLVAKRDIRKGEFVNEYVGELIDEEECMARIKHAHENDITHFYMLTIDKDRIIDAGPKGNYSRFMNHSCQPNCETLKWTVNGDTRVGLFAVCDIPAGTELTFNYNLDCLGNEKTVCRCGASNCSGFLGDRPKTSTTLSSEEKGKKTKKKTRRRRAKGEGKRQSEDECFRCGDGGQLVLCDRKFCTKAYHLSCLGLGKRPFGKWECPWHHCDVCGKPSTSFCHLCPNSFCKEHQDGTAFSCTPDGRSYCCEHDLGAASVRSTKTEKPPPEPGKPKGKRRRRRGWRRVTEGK

outcome, inactive:
O=C1CN(C(=O)COC(=O)c2ccc([N+](=O)[O-])s2)c2ccccc2N1
CCN(CC)S(=O)(=O)c1ccc(N2CCN(C)CC2)c(NC(=O)Nc2ccccc2F)c1
Cc1ccc(S(=O)(=O)N2CCN(C(=O)C(F)(F)F)C2c2ccc(N(C)C)cc2)cc1 (configuration not stated)
Cc1ccccc1CN1CCN(C(=O)c2ccco2)CC1
CC1Oc2ccc(C#N)cc2N(Cc2cccc(F)c2)C1=O (configuration not stated)
C=CCN1CCN(C(c2cccc(OC)c2OC)c2nnnn2CCC(C)C)CC1 (configuration not stated)
CC(=O)c1ccc(NC(=O)CC2Nc3cccc4cccc(c34)NC2=O)cc1 (configuration not stated)
O=C1CCCC2=C1C(c1ccc(O)c(O)c1)c1c(ccc3ncccc13)N2 (configuration not stated)
COCCCNC(=S)Nc1cccc2ncccc12
CN(CCc1ccccc1)C1CCCN(S(=O)(=O)N(C)C)C1 (configuration not stated)
C/C(CC(=O)NCCCN1CCOCC1)=N\NC(=O)COc1ccc(Cl)cc1
O=C(COC(=O)c1ccc([N+](=O)[O-])o1)NC1CCS(=O)(=O)C1 (configuration not stated)
Cc1cccc(NC(=O)c2ccc(NS(=O)(=O)c3cccc4cccnc34)cc2)c1
Cc1ccc(CSc2nnc(Nc3ccc(C)cc3)s2)cc1
CN(c1ccc(C(=O)O)cc1)S(=O)(=O)c1ccccc1
Cc1cc(C)c2c(c1)N[C@H](c1cccs1)[C@@H]1CCO[C@H]21
CC(NC(=O)c1cccc(Br)c1)c1ccccc1 (configuration not stated)
CCN(CC)C(=O)COc1ccc2oc(C)c(C(=O)OC(C)C)c2c1
COc1ccc(C)cc1NC(=O)CCNC(=O)Cn1cnc2ccccc2c1=O
Cc1ccc(Cn2c(SCC(=O)NCC3CCCO3)nc3c2c(=O)n(C)c(=O)n3C)cc1 (configuration not stated)
C/C(C=Nn1c(-c2ccc(F)cc2)n[nH]c1=S)=C/c1ccco1
Cc1cc2ccccn2c1C(=O)c1ccc([N+](=O)[O-])o1
Cc1ccc(C(=O)NC(=S)NNC(=O)c2ccccc2O)cc1
COc1ccc(S(=O)(=O)NCc2ccc3c(c2)OCO3)cc1OC
Cn1c(COc2ccc(Cl)cc2)nnc1SCC(=O)NC1CCCCC1
Cc1ccc(S(=O)(=O)N2CCCC(N3CCOCC3)C2)cc1Cl (configuration not stated)
O=C(OCC(=O)N1CCOCC1)c1ccc(Br)cc1
O=C(NCCC(=O)N1CCc2ccccc21)c1ccco1
O=C1CC(C(=O)N2CCc3ccccc32)CN1c1ccccc1 (configuration not stated)
O=C(c1cc(-c2ccc(Cl)cc2)n(-c2ccc(Cl)cc2)n1)N1CCOCC1
C=CCn1c(SCc2ccc3c(c2)OCO3)nc2scc(-c3ccco3)c2c1=O
Cc1cccc(OCC(=O)Nc2ncn[nH]2)c1C
N#Cc1ccc(OCC(=O)NCCCn2ccnc2)cc1
COCCCNC(=O)COc1ccc(Cl)c(C)c1
Cc1cc(OCCn2nc(C(=O)O)c3ccccc3c2=O)ccc1C(C)C
COCCNc1nc(-c2ccccc2)nc2ccccc12
CC(=O)c1ccc(NC(=S)NCCc2cccc(Cl)c2)cc1
COCCNC(=O)CN(C(=O)CCC(=O)Nc1nccs1)c1ccc2c(c1)OCO2
CCOC(=O)c1cc(NC(=O)CN2CCCC2)cc(C(=O)OCC)c1
O=C(Cn1cnc2c(cnn2-c2ccccc2)c1=O)OCc1ccccc1
CN(C)S(=O)(=O)c1ccc(Cl)c(C(=O)OCC(=O)c2ccco2)c1
CN(C(=O)CN1C(=O)S/C(=C\c2ccccc2F)C1=O)C1CCS(=O)(=O)C1 (configuration not stated)
COc1ccc(CN(C(=O)c2cccc(OC)c2)C2CCS(=O)(=O)C2)cc1 (configuration not stated)
COC(=O)c1nc(NC(=O)c2ccccc2)n[nH]1
Cc1ccc(C)c(NC(=S)Nc2cccc3cnccc23)c1
O=C(Nc1cc(Cl)ccc1-n1cncn1)c1cccs1
COc1ccc(C(C(=O)NC(C)(C)C)N(C(=O)CCC(=O)Nc2cc(C)on2)c2ccccc2F)cc1 (configuration not stated)
COc1cccc(/C=C2\N=C(SC)SC2=O)c1OC
Cc1c(C(=O)N2CCN(c3ccc(F)cc3)CC2)sc2ncnc(N3CCN(c4ccccn4)CC3)c12
COC(=O)c1ccc(Cn2cnc3c(sc4nc(N5CCOCC5)c5c(c43)CCCC5)c2=O)o1
CC(C)c1nc2oc3c(NCC4CCCO4)ncnc3c2c2c1COC(C)(C)C2 (configuration not stated)
CCO/C=C/C(=O)N(C)CCC#N
CCN(CC)C(=O)CSc1nc2ccccc2c(=O)n1CCC(=O)NCc1ccc(F)cc1
COc1cc(NC(=O)CCn2c(=O)oc3ccccc32)cc(OC)c1OC
Cc1[nH][nH]c(=O)c1C(c1ccc(-c2cccc(C(=O)O)c2)o1)c1c(C)[nH][nH]c1=O
Cc1[nH][nH]c(=O)c1C(c1ccc(-c2ccc(F)cc2)o1)c1c(C)[nH][nH]c1=O
O=C(CC1SC2=NCCN2C1=O)Nc1ccccc1 (configuration not stated)
Cc1ccc(OCCCC(=O)Nc2ccccc2C(F)(F)F)cc1
Cc1cccc(C)c1OCC(O)CNS(=O)(=O)c1ccccc1C(=O)N1CCCCC1 (configuration not stated)
Cc1ccc(-n2nc3c(=O)n(CC(=O)NCc4ccccc4)nc(C)c3c2C)cc1
Fc1ccc(C2CCNCC2COc2ccc3c(c2)OCO3)cc1 (configuration not stated)
CN(C)Cc1cc(O)c(CN(C)C)cc1O
Cc1ccc(S(=O)(=O)N2CCOCC2)cc1NC(=O)CSc1ccccn1
COc1cc2[nH]c(Cl)c([N+](=O)[O-])c2cc1OC
O=C(Nc1cccc(O)c1)c1ccc(Br)cc1
COc1cc(/C=C/c2nc3ccccc3c(=O)[nH]2)cc(Cl)c1O
CC(=O)Nc1cccc(C(=O)OCc2ccccc2)c1
Nc1nc(=S)c2ncn(C3OC(CO)C(O)C3O)c2[nH]1 (configuration not stated)
O=C(/C=C/c1ccc(-c2ccccc2)cc1)NCc1cccnc1
CC(C)(C)CC(=O)Nc1nnc(SCC(=O)NCc2cccs2)s1
C=CCn1c(=NC(=O)c2ccc(S(=O)(=O)N3CCCC3)cc2)sc2cc(NC(C)=O)ccc21
CC1(C)NC(=O)N(CCOCCOc2c(Cl)cc(Cl)cc2Cl)C1=O
COc1ccc(CC(=O)NC2CCCCCC2)c(OC)c1
CC(C)=NOCC(=O)Nn1c(COc2c(C)cccc2C)nc2ccccc2c1=O
Cc1cc(-c2n[nH]c(=S)n2N=Cc2cccc(OCc3ccccc3)c2)n[nH]1
COc1ccc2nc3cccc(OC)c3nc2c1
C=CCOCC(O)Cn1c(N2CCCC2)nc2c1c(=O)n(C)c(=O)n2C (configuration not stated)
CSCCC(NC(=O)c1ccccc1Cl)C(=O)NCC(c1ccc(F)cc1)N1CCOCC1 (configuration not stated)
COc1cc(C(=O)NC(C)c2ccc3ccccc3c2)cc(Cl)c1O (configuration not stated)
COc1cccc(-c2nn3c(-c4ccco4)nnc3s2)c1
COc1ccc(-c2nnc3n2N=C(C)CS3)cc1
Cn1c(=O)[nH]c2nnc(-c3ccc(Cl)c(Cl)c3)nc2c1=O
CCOc1ccccc1NC(=O)C1CCCN1C(=O)c1cccs1 (configuration not stated)
CSc1nc(N)nc(N(C)C)n1
O=C(COC(=O)c1ccccc1F)NC1CC1
CCOc1ccc(C(CC(=O)O)NC(=O)C23CC4CC(CC(C4)C2)C3)cc1OC (configuration not stated)
Cc1nc([N+](=O)[O-])c(C(=O)OCc2ccccc2F)n1C
CNc1c(N)n(Cc2ccccc2)c(=O)[nH]c1=O
Cc1ccccc1CS(=O)(=O)CC(O)CN1CCCC1=O (configuration not stated)
CCc1ccc(NC(=O)c2cc(-c3ccc4c(c3)OCO4)on2)cc1
CCc1ccc(N(CC(=O)NCc2ccc3c(c2)OCO3)C(=O)c2csnn2)cc1
COc1ccc2c(c1)c1nc3ccccc3nc1n2CCn1c(=O)oc2ccccc21
Nc1c(C(=O)NCc2ccc(F)cc2)c2nc3ccccc3nc2n1CCCN1CCOCC1
COc1ccc(C)cc1COC(=O)c1[nH]c(C)c(C(C)=O)c1C
COc1ccc(N(CC(=O)NCCSc2ccccn2)S(C)(=O)=O)cc1
COc1ccc(CNC(=O)CCCn2nc(C)c([N+](=O)[O-])c2C)cc1OC
Cc1nc2cc(C(=O)NCc3cccnc3)ccc2n1-c1ccc(F)cc1F
Cc1ccc(C(=O)NCCn2c(N)c(C#N)c3nc4ccccc4nc32)cc1
CCOC(=O)CNC(=O)N1CCC(CCC(=O)N(C)Cc2ccccc2)CC1
CCCC(=O)Nc1ccc(C(=O)O)cc1NC(=O)CCC
O=C(O)c1ccc2cccnc2c1O
COc1cccc(NC(=O)c2ccc3c(c2)OCCO3)c1
COc1ccc(-c2ncncc2-c2ccccc2)c(O)c1
Cc1c([N+](=O)[O-])cc(N2C(=O)C=CC2=O)cc1[N+](=O)[O-]
O=C1C=CC(=O)N1c1ccc(N2CCCCC2)cc1
CCOC(=S)SCC(=O)Nc1nc(C)c(C)s1
O=C(Nc1nnc(SCc2cccc3ccccc23)s1)C1COc2ccccc2O1 (configuration not stated)
NC(=O)C1Cc2ccccc2CN1S(=O)(=O)c1ccc(Cl)s1 (configuration not stated)
COc1ccccc1N(C)S(=O)(=O)c1ccc(C(=O)NC2CCCCCC2)cc1
COc1cc(OC)c(C(=O)OC(C)C(=O)NCc2ccc3c(c2)OCO3)cc1OC (configuration not stated)
C/C(=N\NC(=O)c1nnn(-c2nonc2N)c1C)c1ccc(-c2ccccc2)cc1
CC(=O)c1c(C)[nH]c(C(=O)Nc2ccc(C)cc2Br)c1C
